Screens: PubChem, National Center for Advancing Translational Sciences (NCATS)
This is a sample that favours compounds with a hit; in the whole collection about 18% have one here.
DT40 TDP1 no CPT: qHTS for Inhibitors of human tyrosyl-DNA phosphodiesterase 1 (TDP1): qHTS in cells in absence of CPT; hit rate 15% among 420,000; Potency, µM (highest dose often 46.2 µM), inactives show top-dose activity change, negative = growth inhibition, actives largely listed as inhibitors; DT40 Tdp1-/- hTDP1 cells, no CPT, ATP luminescence, 48 h; AID 686978, 2013; note: nearly all actives have a fitted effect of over 55% in size
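Chicken DT40 Tdp1-/- cells stably complemented with human TDP1 were seeded at 400 cells/well with DMSO in place of 20 nM camptothecin. After compound pinning, cells grew at least 48 hr at 37 °C; viability read by CellTiter-Glo luminescence.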
VDR inhibitor: Inhibitors of the vitamin D receptor (VDR): qHTS; Vitamin D3 receptor (Homo sapiens), P11473; VDR-SRC2-3 peptide fluorescence polarization, 2 h; Potency, µM, for the others: max response, negative = inhibition, most hits filed as inhibitors; hit rate 0.93% among 400,000; AID 504847, 2011
Target sequence (P11473 whole entry, looked up): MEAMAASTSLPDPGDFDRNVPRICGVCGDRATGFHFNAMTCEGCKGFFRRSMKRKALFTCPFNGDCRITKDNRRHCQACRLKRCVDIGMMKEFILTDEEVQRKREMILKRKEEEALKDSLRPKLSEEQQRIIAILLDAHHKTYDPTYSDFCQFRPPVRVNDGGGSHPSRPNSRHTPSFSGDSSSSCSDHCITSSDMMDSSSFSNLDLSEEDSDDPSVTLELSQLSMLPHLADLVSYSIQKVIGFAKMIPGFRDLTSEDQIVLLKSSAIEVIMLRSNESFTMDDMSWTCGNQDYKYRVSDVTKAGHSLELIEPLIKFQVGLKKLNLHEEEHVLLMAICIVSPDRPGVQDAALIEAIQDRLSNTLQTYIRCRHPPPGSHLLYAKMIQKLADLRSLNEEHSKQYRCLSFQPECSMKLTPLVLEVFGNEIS
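Fluorescence polarization assay of small-molecule disruption of VDR binding to coregulator peptide SRC2-3. Compounds and controls pin-transferred, then read after 2 h incubation at ambient room temperature.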
TDP1 inh: qHTS Assay for Inhibitors of Tyrosyl-DNA Phosphodiesterase (TDP1); AID 485290, 2010; hit rate 0.28% among 350,000; Potency, µM (highest dose often 130 µM), inactives show top-dose activity change, negative = inhibition, most hits filed as inhibitors; recombinant TDP1, AlphaScreen DNA substrate cleavage; Tyrosyl-DNA phosphodiesterase 1 (Homo sapiens), Q9NUW8; note: nearly all actives have a fitted effect of over 40% in size
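Recombinant human Tdp1 (E. coli-expressed, 1 nM final) preincubated with compounds 15 min at room temperature, then 5'-biotin/3'-phosphotyrosine-FITC DNA substrate (15 nM final) added for 5 min. AlphaScreen beads (10 ug/ml final) added 10 min; cleavage lowers signal.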
TDP1 cell CPT: qHTS for Inhibitors of human tyrosyl-DNA phosphodiesterase 1 (TDP1): qHTS in cells in presence of CPT; Potency, µM (titrated, usually from 46.2 µM), for the others: at the top dose activity change, negative = growth inhibition, most hits filed as inhibitors; hit rate 12% among 420,000; chicken DT40 Tdp1-/-;hTDP1 cells + 20 nM CPT, ATP luminescence, 48 h; note: nearly all actives have a fitted effect of over 55% in size
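Cell growth measured by CellTiter-Glo luminescence after a minimum 48 h, 37 C compound exposure with 20 nM CPT in Tdp1-knockout DT40 cells stably expressing hTDP1, seeded 400/well; qHTS titration format.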
KAT2A inh: qHTS Assay for Inhibitors of GCN5L2 | Potency, µM (highest dose often 58.9 µM), for the others: top-dose activity change, negative = inhibition, hits mostly inhibitors | hit rate 0.21% among 390,000 | GCN5L2 HAT assay, ThioGlo1 CoA-SH fluorescence
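GCN5L2 (20nM final) in 50mM HEPES, 0.1mM EDTA pH 7.5, 0.01% Tween-20 was preincubated 15 min at room temperature with compound, then given ThioGlo1 (50uM), H3(1-25) peptide (75uM) and acetyl-CoA (70uM); CoA-thiol fluorescence (Ex340/Em540) was read at 0 and 20 min.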
PLK1 PBD block: qHTS for Inhibitors of PLK1-PDB (polo-like kinase 1 - polo-box domain): Primary Screen; Serine/threonine-protein kinase PLK1 (Homo sapiens), P53350; Plk1 PBD binding of FITC phosphopeptide, fluorescence polarization; Potency, µM, without a hit: max response, negative = inhibition, most hits filed as inhibitors; hit rate 2.8% among 360,000; AID 720504, 2013; note: series mostly up to about 57 µM; nearly all actives have a fitted effect of over 65% in size
Active calls of the source: *; [ ] = another dose, or the depositor's remark. Calls come from the whole dose curve; as a rule, active = well fitted curve in the direction sought with a large enough effect; inconclusive = small, poorly fitted or top-dose-only effect, or another doubt; inactive = no such curve, though single readings can be large; an effect the other way counts as inactive or inconclusive. % is set by controls: 0 for no effect and ±100 for the full control effect; potency is the fitted concentration of half-maximal effect.

How did COc1ccccc1Cn1c(CNS(=O)(=O)c2cccc([N+](=O)[O-])c2)nc2cccnc21 do in these assays?
DT40 TDP1 no CPT: 16.4µM*; VDR inhibitor: -8.3%; TDP1 inh: 11.0%; TDP1 cell CPT: 20.6µM*; KAT2A inh: -3.2%

How did COc1cc(Cl)c(NS(=O)(=O)c2c(C(=O)N3CCCC3)c(C)n(C)c2C)c(OC)c1 do in these assays?
DT40 TDP1 no CPT: -24.9%; VDR inhibitor: -16.8%; TDP1 inh: 6.2%; TDP1 cell CPT: inconclusive; KAT2A inh: -1.6%; PLK1 PBD block: 26.7µM*

Results for COc1ccccc1C1Nc2c(sc3nc(C)cc(C)c23)C(=O)N1c1ccccc1 (stereo not given) ?
DT40 TDP1 no CPT: inconclusive; VDR inhibitor: 6.3%; TDP1 inh: -4.7%; TDP1 cell CPT: inconclusive; KAT2A inh: -15.9%

How did O=C(NCc1nc2ccccc2[nH]1)C1=C[C@H](C2CCCCC2)C[C@H](OCCCCO)O1 do in these assays?
DT40 TDP1 no CPT: 16.4µM*; VDR inhibitor: -3.5%; TDP1 cell CPT: 23.1µM*; PLK1 PBD block: 3.1%

What do the screens show for `CCC(=O)Nc1ccc(NC(=S)NC(=O)/C=C/c2ccccc2)cc1`?
DT40 TDP1 no CPT: 7.31µM*; VDR inhibitor: -11.0%; TDP1 inh: inconclusive; TDP1 cell CPT: inconclusive; KAT2A inh: -13.8%; PLK1 PBD block: -5.7%

How did CCOc1ccc2oc(=O)cc(C)c2c1 do in these assays?
DT40 TDP1 no CPT: -16.9%; VDR inhibitor: -16.3%; TDP1 inh: -0.7%; TDP1 cell CPT: 2.8%; KAT2A inh: -5.2%[0.501 µM]; PLK1 PBD block: -4.0%

Results for N#Cc1ccc(C23CC4(C2)[C@H](CN(Cc2ccc(-c5ccccc5)cc2)[C@@H]4c2ccccc2)C3c2ccc(C(F)(F)F)cc2)cc1 (stereo not given in full) ?
DT40 TDP1 no CPT: inconclusive; VDR inhibitor: 6.0%; TDP1 inh: 5.1%; TDP1 cell CPT: 16.4µM*; KAT2A inh: -5.1%; PLK1 PBD block: -6.7%

Results for C=C(C)C1CCC(C)C(OC(C)=O)C1 (stereo not given) ?
VDR inhibitor: -8.1%; TDP1 inh: 6.9%; KAT2A inh: 42.8%

Results for Fc1ccc(NC(=S)NNc2ncc(C(F)(F)F)cc2Cl)c(F)c1 ?
DT40 TDP1 no CPT: 13µM*; VDR inhibitor: -7.1%; TDP1 inh: 5.1%; TDP1 cell CPT: 11.6µM*; KAT2A inh: -7.2%; PLK1 PBD block: -7.4%

What do the screens show for `O=C(Nc1ccc2ccccc2c1)OC1CCS(=O)(=O)C1` (stereo not given)?
DT40 TDP1 no CPT: -21.8%; TDP1 cell CPT: 6.6%

How did COc1cccc(-c2ccc(C#N)c(SCC(=O)NCc3ccco3)n2)c1 do in these assays?
DT40 TDP1 no CPT: -20.0%; VDR inhibitor: -2.9%; TDP1 inh: 5.1%; TDP1 cell CPT: -10.7%; KAT2A inh: -4.0%; PLK1 PBD block: -15.6%

How did Cc1ccc(S(=O)(=O)N2CCN(c3ccccc3)CC2)c(C)c1 do in these assays?
DT40 TDP1 no CPT: -10.6%; VDR inhibitor: -11.4%; TDP1 cell CPT: -23.2%; KAT2A inh: -0.6%; PLK1 PBD block: 3.4%

Results for COc1ccc(-c2nc3ccc(Br)cn3c2Cc2ccccc2)cc1OC ?
DT40 TDP1 no CPT: inconclusive; TDP1 cell CPT: inconclusive; PLK1 PBD block: -2.8%
